Results filed as inconclusive are left out. A call without a number means that no potency is given here. Active and inactive are the calls of the source. Calls come from the whole dose curve; as a rule, active = well fitted inhibition curve with a large enough effect; inconclusive = small, poorly fitted or top-dose-only effect; inactive = no such curve, though single readings can be large or run the other way.
Potency is the fitted concentration of half-maximal effect.

The test in a line: qHTS for Inhibitors of the Aldehyde Dehydrogenase Family (ALDH1A2, ALDH1A3, ALDH2, ALDH3A1) (AID 2061307). For potency: test system not described further here. Note: nearly all actives have a fitted effect of over 50% in size. The settings on record: ALDH inhibition qHTS; series mostly up to 50.3 µM. (In qHTS, concentration-response curves come from the screen itself.)
Consider `O=C(c1cccc(Cl)c1)c1no[n+]([O-])c1C(=O)c1cccc(Cl)c1`, for which the Potency was 12.7 µM (active). With `COc1ccc(C(=O)N=Nc2c(O)n(Cc3c(Cl)cccc3Cl)c3ccccc23)cc1`, the Potency result is “inactive”. `Cc1csc(-c2cccc(C(=O)Nc3ccc(F)c(F)c3F)c2)n1`: the Potency entry is “inactive”. Take `Cc1cc(=O)n2[nH]c(NC(=O)c3ccccc3C)nc2n1`: the Potency entry was “inactive”. The value for `COc1cc2ccccc2cc1C(=O)NC(=S)Nc1cccc(C(=O)O)c1` was 4.49 µM (active).

`O=C(c1cccs1)c1no[n+]([O-])c1C(=O)c1cccs1`: the Potency is 1.59 µM (active). In the case of `Cc1cc(=O)n2[nH]c(NC(=O)c3ccccc3)nc2n1` it was “inactive”; in that of `Cc1ncccc1NC(=O)c1cccs1`, “inactive”; in that of `Cc1cc(=O)n2[nH]c(NC(=O)c3cccnc3)nc2n1`, “inactive”.

Regarding `Cc1noc(C)c1-c1cncc(C(=O)NCc2cccnc2)c1`, the Potency entry is “inactive”. In the case of `Cc1cccc(NC(=O)C2CC(=O)N(c3ccc(S(=O)(=O)N(C)C)cc3)C2)n1` (configuration not stated) it was “inactive”; in that of `Cc1oc(-c2ccc(C(F)(F)F)cc2)nc1COc1cccc2cc(NS(=O)(=O)C(F)(F)F)ccc12`, 12.7 µM (active); in that of `CC(C)Oc1ccc(-c2nc(C(=O)Nc3ncn[nH]3)cs2)cc1`, 3.55 µM (active).

Take `CN(C)C(C(=O)N1CCN(c2ccc(C#N)cc2)CC1)c1ccccc1F` (configuration not stated): the Potency result was “inactive”. Turning to `COc1cccc(NC(=O)c2cc3ccccc3[nH]c2=O)c1`, the Potency entry is “inactive”.

`Cc1c(P(=S)(c2ccccc2)c2ccccc2)[n+]2ccccc2n1C/C=C/c1ccc(Cl)cc1`: the Potency entry is “inactive”. `CC(=O)c1c(C)n(-c2ccc(N(C)C)cc2)c2ccc(O)cc12`: the Potency entry is “inactive”.

The values above are taken from PubChem BioAssay (NCATS).
